Assay [1] can be described thus: NCI Yeast Anticancer Drug Screen. Data for the rad50 strain (AID 155).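 Note: 0% = growth of vehicle-only cultures of the same strain.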 Conditions: S. cerevisiae rad50 strain growth inhibition; at 50.0 µM; hits give high values. The gist of the method:
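Growth of the mutant yeast was measured after compound exposure and referenced to vehicle-treated cultures.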

Assay [2] can be described thus: NCI Yeast Anticancer Drug Screen. Data for the mec2-1 strain (AID 157). The following applies: S. cerevisiae mec2-1 strain, at 50.0 µM, hits give high values. The gist of the method: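 Cells of the genetically defined mec2-1 yeast strain are incubated with test compound. Inhibition of growth is calculated against vehicle-treated controls.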
Assay [3] in a line: NCI Yeast Anticancer Drug Screen. Data for the sgs1 mgt1 strain (AID 161).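 Note: 0% = growth of cultures given vehicle only.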 Conditions: S. cerevisiae sgs1 mgt1 strain, at 50.0 µM, hits give high values. Summed up:
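Genetically altered yeast, compound exposure, growth inhibition relative to vehicle.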

Assay [4] in a line: NCI Yeast Anticancer Drug Screen. Data for the cln2 rad14 strain (AID 165).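 Note: 0% = growth equal to vehicle treated cultures.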 The following applies: S. cerevisiae cln2 rad14 strain, at 50.0 µM, hits give high values. The gist of the method: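 The screen exposed genetically defined yeast (cln2 rad14) to test compounds and scored growth inhibition relative to vehicle-treated controls.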
The nature of assay [5]: NCI Yeast Anticancer Drug Screen. Data for the bub3 strain (AID 167). The following applies: S. cerevisiae bub3 mutant strain, at 50.0 µM, hits give high values. The gist of the method:
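Whole-cell yeast assay. The mutant strain was incubated with compounds, and growth inhibition was determined by comparison with vehicle-treated cells.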

Assay [6] in a line: NCI Yeast Anticancer Drug Screen. Data for the mlh1 rad18 strain (AID 175). Conditions: S. cerevisiae mlh1 rad18 strain growth inhibition; at 50.0 µM; hits give high values. The gist of the method:
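Compound-treated yeast growth, normalised to vehicle controls. Strain bears defined DNA repair mutations.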

About 79,000 compounds went through this panel and 15% of them were active in at least one assay; those are over-represented in the sample as a whole. Values without a mark were called inactive. Activity calls are given as the source filed them. Cut-off read from the data, not from the text of the source: active = growth inhibition above about 70%; inactive = the rest.

`C(#CP(c1ccccc1)c1ccccc1)c1ccccc1`: the growth inhibition in assay [1] is 62.5%; in assay [2], 34.5%; in assay [3], 74.8% (active); in assay [4] it was 20.1%; in assay [5], 76.8% (active); in assay [6], 85.5% (active).

As to `CNCCc1ccccc1`, the growth inhibition in assay [1] is 26%; in assay [2], 6.05%; in assay [3], 14.3%; in assay [4], 14.6%; in assay [5] it was -33.8%; in assay [6], -3.05%.

In the case of `O=[N+]([O-])c1ccc(SSC(Cl)(Cl)Cl)cc1`, the growth inhibition in assay [1] was 33%; in assay [2] it was 94.2% (active); in assay [3], 93.5% (active); in assay [4], 13.4%; in assay [5] it was 78.5% (active); in assay [6], 84.4% (active).

On to `C[C@H](CCC1SC1(C)C)C1CCC2(C)C3=C(CC[C@]12C)[C@@]1(C)CC[C@H](O)C(C)(C)C1CC3` (stereo not given in full), for which the growth inhibition in assay [1] was 9.85%; in assay [2], -11.2%; in assay [3], -11.2%; in assay [4], -48.8%; in assay [5], -5.2%; in assay [6], 1.9%.

With `Nc1nc(N)c(N)c(N)n1`, the growth inhibition is 3.05% in assay [1]; 1.8% in assay [2]; 14.6% in assay [3]; -3.05% in assay [4]; -3.05% in assay [5]; 34.2% in assay [6].

For `Nc1nc(-c2ccccc2)c[se]1`, the growth inhibition is 63.6% in assay [1]; 32.3% in assay [2]; 30.6% in assay [3]; 16.6% in assay [4]; -7.65% in assay [5]; 31.4% in assay [6].

With `O=N[O-].[Co].[NH-]CC[NH-].[NH-]CC[NH-].[NH2-]`, the growth inhibition in assay [1] is 5.35%; in assay [2], 7.5%; in assay [3], -6.25%; in assay [4] it was 4.95%; in assay [5], 4.85%; in assay [6] it was -2.4%.

In the case of `CCC(Br)C(=O)OCCCl` (stereo not given), the growth inhibition in assay [1] was 12%; in assay [2], 13.7%; in assay [3], 7.7%; in assay [4], -4.75%; in assay [5], 15.5%; in assay [6] it was 3.6%.

Regarding `Cc1ccccc1NC(N)=S`, the growth inhibition is 27.6% in assay [1]; 9.15% in assay [2]; -8.2% in assay [3]; 1.55% in assay [4]; 5.4% in assay [5]; 15.7% in assay [6].

Consider `CO[C@H]1C=CC2=CCN3CCC4=C(CC(=O)OC4)[C@]23C1`, for which the growth inhibition in assay [1] is -9.3%; in assay [2], -18.9%; in assay [3], -3.6%; in assay [4], 1.8%; in assay [5], -21.9%; in assay [6], -15.4%.

For `O=Cc1ccccc1O.[Zn+2]`, the growth inhibition was 9.25% in assay [1]; 6.2% in assay [2]; 2.8% in assay [3]; 3.6% in assay [4]; 0.75% in assay [5]; 1.6% in assay [6].

In the case of `CCOP(=O)(CCN(C)C)OCC`, the growth inhibition is -6.45% in assay [1]; 3.55% in assay [2]; -4.4% in assay [3]; -27.7% in assay [4]; -7.9% in assay [5]; -0.45% in assay [6].

Turning to `C=CCNCC(O)c1ccccc1` (stereo not given), the growth inhibition in assay [1] was 13.5%; in assay [2] it was -14.2%; in assay [3] it was -11.8%; in assay [4], 6.7%; in assay [5], 6.5%; in assay [6], 4.6%.

With `CCOP(=O)(OCC)O/N=C(/C#N)c1ccccc1`, the growth inhibition in assay [1] is 11.3%; in assay [2], -6.4%; in assay [3] it was 18.4%; in assay [4], -0.35%; in assay [5], -7.45%; in assay [6] it was -1%.

Take `CNC(=O)Oc1cccc2c(OC3OC(CO)C(O)C(O)C3O)cccc12` (stereo not given): the growth inhibition is -25.5% in assay [1]; 19.4% in assay [2]; -12.8% in assay [3]; -16.7% in assay [4]; 2.05% in assay [5]; -23.9% in assay [6].

As to `Cn1cnc([N+](=O)[O-])c1[Se]c1nc(N)nc2nc[nH]c12`, the growth inhibition in assay [1] was -24.1%; in assay [2] it was -12%; in assay [3], -26.8%; in assay [4], 15.2%; in assay [5] it was -7.65%; in assay [6] it was -17.9%.

For the compound `S=C(N=Nc1ccccc1)NNc1ccccc1.[Ni]`, the growth inhibition was 12.3% in assay [1]; -15.3% in assay [2]; 2% in assay [3]; 6.25% in assay [4]; 26.8% in assay [5]; 0.5% in assay [6].

On to `O=[N+]([O-])c1ccc(N=Nc2ccc(N(CCCl)CCCl)cc2)cc1`, for which the growth inhibition is -4.8% in assay [1]; 14.1% in assay [2]; -1.25% in assay [3]; -14.9% in assay [4]; 5% in assay [5]; 23.5% in assay [6].

Turning to `O=[N+]([O-])c1ccc(/C=C/c2cc(Cl)ccc2S(=O)(=O)F)c(Cl)c1`, the growth inhibition is 2.6% in assay [1]; -0.85% in assay [2]; 6.8% in assay [3]; 13.4% in assay [4]; 12.9% in assay [5]; -4.35% in assay [6].

Take `CN1CCC[N+](C)=C1c1ccc(N(C)C)cc1`: the growth inhibition in assay [1] is -22.7%; in assay [2], -12.3%; in assay [3] it was -4.5%; in assay [4], -14.2%; in assay [5], -10.1%; in assay [6], -7.15%.

The values are drawn from PubChem BioAssay (NCI).
